In PubChem BioAssay AID1159607 (Small Molecule Screening Facility, UW Madison, 2016):
Among all 70,000 compounds or so, about 400 (0.57%) were called active. The list comes from a sample in which actives are over-represented; it also holds similar structures and randomly drawn compounds. A number with no mark means an inactive call. Cut-off read from the data, not from the text of the source: active = FP signal below about 40; inactive = the rest.

These compounds were tested on RMI core complex (RMI1/RMI2) binding to FANCM MM2 peptide, human (assay: disruptors of RMI1/RMI2 association with MM2 peptide – biochemical, fluorescence polarization, human, primary screen (AID 1159607)). Settings: RMI core complex with F-MM2 peptide, at 33 µM, stronger effect = lower value.

SMILES | FP signal (polarization)
CN(C)c1ccc(CCCNC(=O)COc2ccc(Cl)cc2)cc1 | 69
COc1ccc(-c2csc3c(=O)n(Cc4ccccc4Cl)cnc23)cc1 | 63
COC(=O)c1c(N2C(=O)C3ON(c4ccc(Cl)cc4)C(c4ccco4)C3C2=O)sc(C)c1C (configuration not stated) | 25 (active)
COc1ccc2nc(-c3ccc(F)c(NC(=O)c4ccccc4C(F)(F)F)c3)cn2n1 | 87
CC1=NN(c2ccccc2)C(=O)C1=Cc1c(C)[nH]n(-c2ccccc2)c1=O | 53
CCc1ccccc1NC(=O)c1csc(Nc2ccc(S(C)(=O)=O)cc2)n1 | 77
Cc1cc(C(=O)Nc2sccc2-c2nc3ccccc3s2)on1 | 107
COc1ccc(-c2nnc(NC(=O)/C=C/c3ccccc3Cl)o2)c(OC)c1 | 35 (active)
OCc1cnc(SCc2ccc(Cl)c(Cl)c2)n1Cc1ccc(F)cc1 | 67
O=C(Nc1cc(F)ccc1F)N1CCN(c2ccc(-c3ccc4c(c3)OCO4)nn2)CC1 | 123
O=C(/C=C/c1cccc(F)c1)c1cccs1 | 64
C=CCN(CC=C)S(=O)(=O)c1ccc(C(=O)Nc2nc(-c3ccc4ccccc4c3)cs2)cc1 | 86
O=C(NCCC1=CCCCC1)C(=O)NCC(c1ccco1)N1CCOCC1 (configuration not stated) | 57
O=C(CC1CCCCN1S(=O)(=O)c1cccs1)Nc1ncccn1 (configuration not stated) | 69
COc1ccc(S(=O)(=O)Nc2ccccc2C(=O)O)cc1C | 62
Clc1ccc(-c2csc(-c3ccncc3)n2)cc1 | 51
COc1ccccc1CCNC(=O)CSc1nnc2ccc(-c3cccnc3)nn12 | 55
CC1(C)Cc2cccc(OCc3ccc(C(=O)NCCN4CCOCC4)cc3)c2O1 | 54
COc1ccc(-c2noc(Cn3cnc4c(nnn4Cc4cccc(F)c4)c3=O)n2)cc1 | 76
Cc1cc(C)c2nc(N(CCN(C)C)C(=O)/C=C/c3cccs3)sc2c1 | 92
CCOC(=O)Cn1c(=NC(=O)c2ccnn2C)sc2cc(C(C)C)ccc21 | 69
COc1ccc2nc(-c3ccc(OC)c(NC(=O)c4ccccc4Cl)c3)cn2n1 | 13 (active)
Cc1ccc2c(c1)N(C(=O)Cn1nc3ccc(S(=O)(=O)C(C)(C)C)nn3c1=O)CCO2 | 64
CCCc1cc(=O)[nH]c2nnc(SCC(=O)Nc3nc4ccc(C)cc4s3)n12 | 47
Cc1ccc(C(C)C)c(OCCCn2c3ccccc3c3nc4ccccc4nc32)c1 | 27 (active)

SMILES | FP signal (polarization)
COc1ccc2nc(-c3ccc(NC(=O)c4c(F)cccc4Cl)cc3)cn2n1 | 122
O=C1NC(=O)c2cc(S(=O)(=O)N(CCO)CCO)cc3cccc1c23 | 56
COC1C=CC23c4cc5c(cc4CN(CC2O)[C@@H]3C1)OCO5 (some centres not stated) | 63
COc1ccc(C(=O)Nc2nc(-c3ccccc3)c(C)s2)cc1 | 33 (active)
CCCC(=O)Oc1c(Cl)cc(N(C(=O)CCC)S(=O)(=O)c2ccc(C)cc2)cc1Cl | 50
CCC(CC)C(=O)Nc1nnc(SCc2cc(=O)c(OC(=O)c3ccc(S(=O)(=O)N(CC)CC)cc3)co2)s1 | 53
CCc1ccccc1NC(=O)C(=O)NCCCN1CCOC(c2ccccc2)C1 (configuration not stated) | 72
Cc1cccc(NC(=O)Cn2c(C)cc(C)c(-c3nc(-c4ccc(F)cc4)no3)c2=O)c1C | 137
NC(=O)c1cnn(-c2ccccc2)c1N | 55
Cc1nc2c(=S)[nH]nc(-c3ccccc3)c2s1 | 68
Cc1ccc(S(=O)(=O)NCCCCCC(=O)Nc2ccncc2)cc1 | 56
Cc1cc(NC(=O)/C=C/c2ccccc2)n(C(C)C)n1 | 67
O=C(CC1CCCCN1S(=O)(=O)c1ccc(F)cc1)NCc1ccc2c(c1)OCO2 (configuration not stated) | 68
O=C(Nc1cc2ccccc2cc1NC(=O)c1ccc(N2C(=O)CCC2=O)cc1)c1ccc(N2C(=O)CCC2=O)cc1 | 57
CC(C)Oc1ccc(C(=O)NCC(c2ccsc2)N2CCCCCC2)cc1 (configuration not stated) | 75
O=C(/C=C/c1cccs1)Nc1nnc(-c2cc3ccccc3o2)o1 | 56
COc1ccc(-c2csc3c(=O)n(Cc4cc(=O)n5ccccc5n4)cnc23)cc1OC | -23 (active)
CC(C)(C)c1cc(NC(=O)CSc2nnc3ccccn23)cc(C(C)(C)C)c1 | 59
COc1ccc(-c2cc(=O)n(CC(=O)N3CCN(c4ccccc4OC)CC3)cn2)cc1 | 65
N/C(CS(=O)(=O)c1ccc(Cl)cc1)=N/O | 56
O=C(CCCSc1ccc(NC(=O)C2CC2)nn1)NCc1ccccn1 | 67
CCN1CCOc2ccc(NC(=O)c3cc4ccccc4oc3=O)cc2C1=O | 62
CN1C(=O)C(C)(C)COc2ccc(NC(=O)c3ccc(Br)cc3)cc21 | 68
O=C(c1cccc(C(F)(F)F)c1)N1CCC(c2nnc(C3CC3)s2)CC1 | 61
Cc1ccc(S(=O)(=O)Nc2ccc3c(c2)C(=O)NCCO3)c(C)c1 | 64

SMILES | FP signal (polarization)
CCCCOc1ccccc1-c1cc2c(SCC(=O)Nc3ccc(NC(C)=O)cc3)nccn2n1 | 70
O=C(CSc1nnc(NC(=O)c2c(F)cccc2Cl)s1)Nc1ccc(Br)cc1 | 61
COCC(=O)Nc1ccc2c(c1)C(=O)N(C)c1cc(C)ccc1O2 | 69
COC(CC(=O)O)c1nc2ccccc2s1 (configuration not stated) | 59
CC1=NN(CCN2CCCCC2)c2nc3c(c(=O)n(CCN4CCCCC4)c(=O)n3C)n2C1C (configuration not stated) | 65
COCCN1C(=O)C2N=NN(c3ccccc3)C2C1=O (configuration not stated) | 66
COc1ccc(-c2nc(NC(=O)c3cccc(NS(=O)(=O)c4ccccc4)c3)sc2C)cc1 | 52
Cc1nnc(SCc2ccccc2[N+](=O)[O-])s1 | 61
Cc1ccc(S(=O)(=O)/C(C#N)=C/N2CCN(c3cccc(Cl)c3)CC2)cc1C | 71
O=C(CSc1nc2ccc(Br)cc2c2nc3ccccc3n12)NCC1CCCO1 (configuration not stated) | 57
Cc1cc(-c2nnc(NC(=O)Cc3ccc(F)cc3)o2)n(C)n1 | 70
CCOc1ccc(NC(=O)CC(NCCc2ccc(OC)cc2)C(=O)O)c([N+](=O)[O-])c1 (configuration not stated) | 51
O=C(N/N=C\c1ccncc1)N/N=C\c1ccncc1 | 54
COc1cccn(Cc2n[nH]c(=S)n2C)c1=O | 59
CC(=O)c1cccc(NC(=O)CSc2cc(C)c3ccccc3n2)c1 | 77
O=C(CCn1cncn1)N1CCN(C(=O)N2CCOCC2)CC1 | 63
CCOC(=O)c1sc(NC(=O)c2ccc(-c3ccccc3)cc2)nc1-c1ccccc1 | 57
COC(=O)c1c(NC(=O)CCS(=O)(=O)c2ccc(Cl)cc2)sc2c1CCC(C)C2 (configuration not stated) | 96
Cc1cc(C)c2nc(N(CCn3cccn3)C(=O)c3cc4ccccc4o3)sc2c1 | 66
O=C(Nc1ccc(OC(F)(F)F)cc1)c1cnc2sccn2c1=O | 64
COc1ccc(Cl)c2sc(NC(=O)C3CCCN(S(C)(=O)=O)C3)nc12 (configuration not stated) | 63
O=C(NCCN1CCN(c2ccc(F)cc2)CC1)C(=O)NC1CC1 | 62
C=CCn1c(SCC(=O)c2ccc3c(c2)OCO3)nc2scc(-c3ccco3)c2c1=O | 120
Cc1ccc(C(=O)CSc2nnc3ccc4ccccc4n23)cc1C | 75
O=C(Cn1c2c(c(=O)n(C3CCCCC3)c1=O)CCC2)Nc1ccc2c(c1)OCCO2 | 58

SMILES | FP signal (polarization)
CCOc1ccc(-c2noc(-c3cc(-c4cc(C)ccc4C)n[nH]3)n2)cc1OC | 95
O=C(Nc1ccccc1-c1nc2ccccc2s1)c1ccc(Cl)s1 | 60
CCOC(=O)c1nn(-c2ccccc2C)c(=O)cc1NCCC(c1ccccc1)c1ccccc1 | 54
COc1ccc(Cl)c2sc(NNC(=O)c3ccc(S(=O)(=O)N4CCc5ccccc5C4)cc3)nc12 | 11 (active)
O=C(NCC1CCN(Cc2cccs2)CC1)c1ccco1 | 72
Cc1[nH]c(=O)[nH]c(=O)c1CCC(=O)Nc1ccc(F)c(Cl)c1 | 60
C=CCn1c(SCC(=O)Nc2nsc(-c3ccccc3)n2)nc2scc(-c3ccco3)c2c1=O | 98
CCc1nnc(C2CCN(S(C)(=O)=O)CC2)s1 | 60
O=C(NCCc1ccccc1)NCC(c1ccsc1)N1CCOCC1 (configuration not stated) | 64
CN(C)c1ccc(C=NS(=O)(=O)c2cccs2)cc1 | 57
CN(C)C(C#N)c1cccc(Cl)c1Cl (configuration not stated) | 69
CCOC(=O)N1CCc2c(sc(NC(=O)CSc3ccccc3)c2C(N)=O)C1 | 67
Nc1ccc2c(c1)N(C(=O)c1ccccc1)CCC2 | 68
CC(C)CCN1C(=O)C(C)(C)COc2ccc(NC(=O)Cc3ccc(F)cc3)cc21 | 77
CCn1cc(NC(=O)N2CCc3ccccc32)c2ccccc21 | 53
O=c1c2scc(-c3ccccc3)c2ncn1Cc1ccccc1 | 64
N#CC(c1ccccc1)N1CCSCC1 (configuration not stated) | 56
NNC(=O)c1cccnc1N | 51
N#CC(C#N)=C1SCN(c2cccc(Cl)c2)CS1 | -20 (active)
COc1ccc(CCNC(=O)c2cccc(NS(=O)(=O)c3cccc(F)c3)c2)cc1OC | 72
O=C(NCc1cccs1)C(=O)N1CCN(c2cccc(Cl)c2)CC1 | 53
CS(=O)(=O)c1ccc(Nc2nc(C(=O)NC3CC3)cs2)cc1 | 62
